Here are results for ten molecules from PubChem BioAssay (NCI).

Molecules are shown by their SMILES. Compounds without any hit were thinned out: in the full panel of roughly 83,000, 20% have a hit.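 Single-concentration screen, 48 h exposure, 96-well plates. Endpoint: percent growth. Below 10 = active.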 A number with no mark means an inactive call. Active and inactive are the calls of the source.

Some test systems named below: NCI-H23 lung; NCI-H226 lung; NCI-H322M lung; HOP-62 NSCLC; NCI-H460 lung; HOP-92 NSCLC; NCI-H522 lung; A549/ATCC NSCLC; 786-0 renal; COLO 205 colon.
Experiment in all cases: NCI-60 one-dose screen, 48 h (100 = growth as untreated, 0 = no growth, -100 = all killed)
Common to all, as to conditions: 10 µM unless noted

As to `C=C(C)[C@@H]1CC[C@]2(C(=O)O)CC[C@]3(C)[C@H](CC[C@@H]4[C@@]5(C)C[C@@H](CC#Cc6ccccc6C)C(=O)C(C)(C)[C@@H]5CC[C@]43C)[C@@H]12`, the growth with NCI-H23 lung is 18.2%; in the assay on NCI-H226 lung, 23.7%; in the assay on NCI-H322M lung, 36.4%; with HOP-62 NSCLC it was 32.5%; with NCI-H460 lung it was 16%; with HOP-92 NSCLC, 38.1%. Moreover, the growth in the assay on NCI-H522 lung is -4.68% (active); in the assay with A549/ATCC NSCLC, 26.7%; in the assay on 786-0 renal, 34.4%; in the assay with COLO 205 colon, -7.56% (active).
With `Nc1c(C(=O)Nc2cccc3ccccc23)sc2nc3c(cc12)CCCCCC3`, the growth in the assay on NCI-H23 lung was 47.8%; in the assay on NCI-H226 lung it was 70.6%; in the assay with NCI-H322M lung it was 48.1%; in the assay on HOP-62 NSCLC, 38.8%; with NCI-H460 lung, 11.2%; in the assay with HOP-92 NSCLC, 52.9%. The growth in the assay on NCI-H522 lung was -37.1% (active); with A549/ATCC NSCLC it was 20.1%; in the assay on 786-0 renal it was 26.4%; with COLO 205 colon, -2.61% (active).
With `CCCCOc1nc2ccc(C)cc2cc1/C=C/C(=O)/C=C/c1ccc2c(c1)OCO2`, the growth in the assay on NCI-H23 lung was 82.4%; in the assay on NCI-H226 lung it was 96.3%; in the assay on NCI-H322M lung, 88%; in the assay on HOP-62 NSCLC it was 112%; with NCI-H460 lung, 103%; in the assay with HOP-92 NSCLC, 80.6%. For the same molecule, the growth in the assay on NCI-H522 lung was 60.6%; in the assay on A549/ATCC NSCLC, 78.3%; with 786-0 renal it was 97.9%; in the assay on COLO 205 colon it was 123%.
Turning to `C#Cc1cccc(Nc2ncnc3ccc(NC(=O)c4ccccc4)cc23)c1`, the growth with NCI-H23 lung is 86.9%; in the assay on NCI-H226 lung, 85.9%; with NCI-H322M lung it was 21.7%; in the assay on HOP-62 NSCLC, 102%; with NCI-H460 lung, 76.8%; with HOP-92 NSCLC it was 65%. For the same molecule, the growth in the assay with NCI-H522 lung is 53.5%; with A549/ATCC NSCLC, 70.9%; in the assay with 786-0 renal, 76.7%; with COLO 205 colon, 99.7%.
As for `O=C(O)c1cc(N=Nc2ccc(-c3ccc(N=Nc4c(S(=O)(=O)O)cc5ccc(Nc6ccccc6)cc5c4O)cc3)cc2)ccc1O`, the growth with NCI-H23 lung is 92.6%; in the assay on NCI-H226 lung, 116%; with NCI-H322M lung it was 94.5%; in the assay on HOP-62 NSCLC, 94.6%; with NCI-H460 lung it was 113%; in the assay with HOP-92 NSCLC, 114%. Further, the growth in the assay with NCI-H522 lung is 89.7%; in the assay on A549/ATCC NSCLC, 104%; with 786-0 renal, 106%; in the assay with COLO 205 colon, 114%.
Consider `O=c1[nH]nc(-c2ccccc2)c2sc(NC(=S)Nc3ccc(Cl)cc3)nc12`, for which the growth was 86% in the assay on NCI-H23 lung; 89.3% in the assay with NCI-H226 lung; 100% in the assay on NCI-H322M lung; 79.4% with HOP-62 NSCLC; 97.6% in the assay on NCI-H460 lung; 97.2% in the assay on HOP-92 NSCLC. Besides, the growth in the assay with NCI-H522 lung is 68.6%; in the assay with A549/ATCC NSCLC it was 90.7%; with 786-0 renal, 92.5%; in the assay on COLO 205 colon, 101%.
Take `CCn1cc(C(=O)O)c(=O)c2cc(F)c(N3CCN(CC(=O)Nc4ccc(/C(C)=N/OC)cc4)CC3)cc21`: the growth in the assay on NCI-H23 lung was 90.6%; in the assay with NCI-H226 lung it was 97.9%; with NCI-H322M lung, 80.2%; in the assay with HOP-62 NSCLC, 88.8%; in the assay on NCI-H460 lung, 104%; in the assay on HOP-92 NSCLC it was 84.8%. In addition, the growth in the assay on NCI-H522 lung was 84.8%; in the assay with A549/ATCC NSCLC it was 95.8%; in the assay with 786-0 renal, 91.7%; in the assay on COLO 205 colon, 102%.
`C=C1C(=O)O[C@H]2[C@H]1CC/C(COC(=O)/C=C/c1cccnc1)=C\CC[C@@]1(C)O[C@@H]21`: the growth is 56.2% in the assay on NCI-H23 lung; 38.5% in the assay with NCI-H226 lung; 93.6% in the assay with NCI-H322M lung; 72.4% with HOP-62 NSCLC; 77.4% in the assay on NCI-H460 lung; 19.1% in the assay with HOP-92 NSCLC. In addition, the growth in the assay on NCI-H522 lung was -43.5% (active); in the assay on A549/ATCC NSCLC, 61.8%; with 786-0 renal, 2.95% (active); in the assay with COLO 205 colon, -46% (active).
Take `Cc1cnc(-c2ccc(-c3ccc(NC(=O)Nc4c(F)cc(F)cc4F)cc3F)c3c2C(=O)NC3)[nH]1`: the growth in the assay with NCI-H23 lung was 20.8%; in the assay on NCI-H226 lung, 65.6%; in the assay with NCI-H322M lung, 43.1%; in the assay with HOP-62 NSCLC, 53.2%; in the assay on NCI-H460 lung, -29.5% (active); in the assay with HOP-92 NSCLC it was 70.8%. Besides, the growth in the assay on NCI-H522 lung was 37.2%; with A549/ATCC NSCLC it was 45.2%; in the assay with 786-0 renal it was 23.1%; in the assay with COLO 205 colon, 20.5%.
Regarding `Fc1ccc(N/N=C/c2ccc(-n3cccn3)cc2)cc1`, the growth is 90.7% in the assay on NCI-H23 lung; 92.3% in the assay with NCI-H226 lung; 99.9% in the assay on NCI-H322M lung; 82.1% in the assay with HOP-62 NSCLC; 106% in the assay on NCI-H460 lung; 105% with HOP-92 NSCLC. The growth is 77.2% in the assay on NCI-H522 lung, 93.7% in the assay with A549/ATCC NSCLC, 104% in the assay on 786-0 renal and 98.1% in the assay on COLO 205 colon.
